From PubChem BioAssay
Results filed as inconclusive are left out. Activity calls are given as the source filed them.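 Rule for the calls, unless noted: active = viability at or below 10% of carrier control in both of two separate runs; inconclusive = viability at or below 10% in only one of the two runs; inactive = the rest.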

Columns and labels:
[1] = Her2 expression decrease, cell viability multiplex – SKBR3 breast tumor cells, AlphaScreen, ATP viability, primary screen (AID 461;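 active = Her2 level under about 52% in both replicate screens, with viability over 70% of control, limit read from the data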;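 for Her2 level: lower value means less Her2 protein in the cells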;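 for viability: percent of carrier control wells set as 100% viability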); conditions: SKBR3 Her2 protein level, 18-24 h, measured here: SKBR3 viability, ATP luminescence, at 10 µM
[2] = molecular target: Receptor tyrosine-protein kinase erbB-2 (Homo sapiens) (UniProt P04626); test: as above; conditions: 18-24 h, at 10 µM, stronger effect = lower value
[3] = reduced viability of SK-BR-3 breast cancer cells – cell-based, 24 h, human, pilot screen (AID 572); conditions: SK-BR-3 viability, CellTiter-Glo luminescence, at 10 µM, stronger effect = lower value;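 note: compound exposure lasted between 18 and 24 h rather than exactly 24 h; 100% = carrier-treated control wells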
[4] = HUVEC growth inhibition – cell-based, human, primary screen (AID 575;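 active = viability at or below 30% in both replicate assays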;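 note: 100% = median of untreated cell wells with 0.1% DMSO on each plate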); conditions: HUVEC proliferation, CellTiter-Glo luminescence, 72 h; at 10 µM; stronger effect = lower value
[5] = H69AR cell proliferation blockers – human, duplicate replicates, primary screen (AID 580;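 active = viability at or under a set limit in both replicates, limit being median viability minus 3 SD, cut at about 48% in these data, passing the limit was not always enough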;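 note: 100% = mean luminescence of untreated wells and 0% = no signal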); conditions: H69AR lung tumor cells viability, ATP luminescence, 72 h; at 10 µM; stronger effect = lower value
[6] = MRP1 drug-resistance reversers in H69AR cells – cell-based, doxorubicin co-treatment, pilot screen (AID 601;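 active = viability loss from added drug above about 55%, and viability with drug at most 40%, in both replicates, limit read from the data, passing the limit was not always enough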); conditions: CellTiter-Glo, 72 h, at 10 µM; for differential viability (reversal): stronger effect = higher value
[7] = yeast transport mutant growth inhibition pilot in 384-well plates, post-Golgi transport modulator project (AID 636; in the data active = inhibition above about 31%); conditions: absorbance 615 nm, about 18 h, stronger effect = higher value
[8] = growth suppression of yeast trafficking mutant, preliminary HTS, modulators of trafficking downstream of Golgi apparatus project, 1536-format plate, OD 615 nm (AID 637; in the data active = inhibition above about 30%); conditions: yeast transport mutant growth, absorbance 615 nm, 18 h; stronger effect = higher value
[9] = S. cerevisiae growth inhibition in restrictive medium, OD615, pilot screen, restrictive growth control, yeast lifespan reduction project (AID 706;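 active = growth inhibition above a set limit, 3 SD over mean compound inhibition, in both replicates, cut at about 43% in these data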;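 note: modified DeaD lifespan yeast strain shifted to restrictive glucose medium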); conditions: OD615, 48 h, at 10 µM, stronger effect = higher value
[10] = doxorubicin toxicity protection in MRP-1 cells – H69AR cells, CellTiter-Glo, duplicate, MRP-1 activator project, pilot screen (AID 807;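 active = viability increase at or above a cutoff of the median across tested compounds plus 3 SD, cut at about 8.5% in these data, passing the limit was not always enough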;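 note: compound pretreatment 18-22 h then 72 h combined with doxorubicin; 0% = doxorubicin alone and 100% = vehicle without doxorubicin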); conditions: H69AR viability with doxorubicin, CellTiter-Glo luminescence; at 10 µM; stronger effect = higher value
[11] = viability of HCT116 without oncogenic beta-catenin – human colon tumor cells, pilot screen (AID 823;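 active = cell viability at or below a set limit in both duplicate runs, the limit being the all-compound median minus 4 SD, cut at about 23% in these data, passing the limit was not always enough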;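 note: 0% = wells killed by 20 µM Hyamine and 100% = untreated DMSO cell wells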); conditions: HCT116 beta-catenin knockout viability, CellTiter-Glo, 60 h; at 10 µM; stronger effect = lower value
[12] = viability of PTEN-null HCT116 cells – cell-based, HCT116 clonal line, CellTiter-Glo, pilot screen (AID 824;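 active = viability at or below 27.92% in each of two runs, the all-compound median minus 4 SD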;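 note: 0% = 20 µM Hyamine control and 100% = vehicle cell control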); conditions: HCT116 PTEN-deleted viability, 60 h, at 10 µM, stronger effect = lower value
[13] = RAM pathway blockade in budding yeast – dse1pr::URA3 reporter, 5-FOA selection, pilot screen (AID 869;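 active = inhibition over a set limit, the all-compound mean plus 3 SD, in both replicate runs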;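 note: 0% = DMSO wells with no growth and 100% = 10 µM 1-NA-PP1 with full growth; RAM network block rescues cells from 5-FOA so hits raise OD615 growth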); conditions: S. cerevisiae dse1pr::URA3 5-FOA growth, OD615, 2 d; at 10 µM; stronger effect = higher value; strain carries analog-sensitive mutant Cbk1 kinase
[14] = RAM signaling pathway blockade in yeast – S. cerevisiae, Pdr1DBD-CYC8 efflux-inhibited sensitized strain, primary screen (AID 1298;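 active = RAM network inhibition above 8.4% in each of two replicates, 3 SD over the compound average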;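 note: 0% = DMSO untreated cells without growth and 100% = 10 µM 1-NA-PP1 full growth; higher means more yeast growth rescued from 5-FOA killing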); conditions: S. cerevisiae cbk1-as DSE1-URA3 strain, 5-FOA growth OD615, 2 d; at 50 µM; stronger effect = higher value
[15] = S. cerevisiae growth inhibition in permissive medium (OD615), pilot counter-assay for S. cerevisiae lifespan shortening project, permissive growth control (AID 705;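 active = growth inhibition above 25% in both replicates, a cutoff set 3 SD above the mean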); conditions: OD615, 24 h, at 10 µM, stronger effect = higher value
[16] = H69AR cells + 2 uM doxorubicin, measured here: viability with 2 uM doxorubicin, stronger effect = lower value
[17] = H69AR cells, compound alone cytotoxicity

Chain of Receptor tyrosine-protein kinase erbB-2 (Homo sapiens) (P04626 whole entry, looked up): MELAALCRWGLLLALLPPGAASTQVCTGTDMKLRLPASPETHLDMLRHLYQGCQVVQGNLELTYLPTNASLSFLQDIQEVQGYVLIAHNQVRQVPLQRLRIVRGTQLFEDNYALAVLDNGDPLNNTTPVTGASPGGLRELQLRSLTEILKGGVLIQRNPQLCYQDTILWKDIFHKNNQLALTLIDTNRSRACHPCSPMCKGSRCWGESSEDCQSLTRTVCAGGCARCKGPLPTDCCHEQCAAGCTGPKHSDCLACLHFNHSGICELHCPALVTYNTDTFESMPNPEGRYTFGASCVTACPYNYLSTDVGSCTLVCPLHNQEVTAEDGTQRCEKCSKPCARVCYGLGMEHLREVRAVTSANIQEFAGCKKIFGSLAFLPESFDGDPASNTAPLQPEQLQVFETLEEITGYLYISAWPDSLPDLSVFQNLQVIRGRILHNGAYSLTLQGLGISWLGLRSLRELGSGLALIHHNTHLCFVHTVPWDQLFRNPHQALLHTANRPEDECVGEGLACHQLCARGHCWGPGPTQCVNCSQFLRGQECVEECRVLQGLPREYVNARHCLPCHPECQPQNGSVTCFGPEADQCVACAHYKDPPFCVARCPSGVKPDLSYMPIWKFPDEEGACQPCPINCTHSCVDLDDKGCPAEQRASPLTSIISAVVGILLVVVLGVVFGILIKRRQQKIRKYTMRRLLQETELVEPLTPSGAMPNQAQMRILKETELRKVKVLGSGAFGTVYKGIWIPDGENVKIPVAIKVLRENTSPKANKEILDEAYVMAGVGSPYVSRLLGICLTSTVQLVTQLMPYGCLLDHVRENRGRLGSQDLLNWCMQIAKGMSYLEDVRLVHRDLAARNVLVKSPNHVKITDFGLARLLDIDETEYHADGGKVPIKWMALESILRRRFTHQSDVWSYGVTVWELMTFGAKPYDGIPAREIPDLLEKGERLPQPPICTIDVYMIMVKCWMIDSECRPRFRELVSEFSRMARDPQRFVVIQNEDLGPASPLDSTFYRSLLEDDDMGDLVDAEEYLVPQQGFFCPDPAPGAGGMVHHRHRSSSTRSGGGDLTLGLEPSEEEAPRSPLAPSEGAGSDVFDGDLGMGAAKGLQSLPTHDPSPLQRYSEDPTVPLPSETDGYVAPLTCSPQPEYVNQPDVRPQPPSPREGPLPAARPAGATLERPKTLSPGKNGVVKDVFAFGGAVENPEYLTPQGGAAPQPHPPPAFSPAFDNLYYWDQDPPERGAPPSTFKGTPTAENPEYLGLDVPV

O=C(Cn1ncc2c1-c1ccccc1OC2)N1CCc2ccccc21
83.5%: viability [1]
85.2%: viability [6, 16]
inactive: Her2 level [2] 100% | viability [3] 83.5% | viability [4] 96.2% | viability [5] 84.3% | differential viability (reversal) ([6]; H69AR cells + 2 uM doxorubicin) -0.91% | inhibition [7] 0.51% | inhibition [8] -5.33% | growth inhibition [9] -6.7% | viability increase [10] -0.77% | viability [11] 93.4% | viability [12] 88.4% | inhibition [13] -0.23% | RAM network inhibition [14] 6.41%
84.3%: viability [6, 17]

Cn1c(SCC(=O)c2cc3ccccc3o2)nnc1-c1ccccc1
inactive: Her2 level [2] 97.5% | viability [3] 96.5% | viability [4] 105% | viability [5] 84.3% | differential viability (reversal) ([6]; H69AR cells + 2 uM doxorubicin) 3.21% | inhibition [7] -6% | inhibition [8] 13.3% | growth inhibition [15] 10.3% | viability increase [10] -3.83% | viability [11] 97.9% | viability [12] 96.8% | inhibition [13] 1.88% | RAM network inhibition [14] 6.5%
96.5%: viability [1]
84.3%: viability [6, 17]
81.1%: viability [6, 16]

C/C=C/COC(=O)c1[nH]c2c(c1C)C(=O)CC(c1ccc(N(C)C)cc1)C2 (stereo not given)
92%: viability [1]
72.1%: viability [6, 16]
inactive: Her2 level [2] 94% | viability [3] 92% | viability [4] 62.4% | differential viability (reversal) ([6]; H69AR cells + 2 uM doxorubicin) -30.1% | inhibition [7] 2% | growth inhibition [15] -10.2% | growth inhibition [9] -9.05% | viability increase [10] -2.69% | viability [11] 60.6% | viability [12] 66.6% | inhibition [13] 1.9% | RAM network inhibition [14] 4.88%
active: inhibition [8] 49.8%
41.9%: viability [6, 17]

CCOc1ccccc1C1CC(c2ccc(Br)cc2)Nc2nc(N)nn21 (stereo not given)
71.6%: viability [6, 16]
inactive: Her2 level [2] 102% | viability [3] 91.5% | viability [4] 63.3% | differential viability (reversal) ([6]; H69AR cells + 2 uM doxorubicin) -45.9% | inhibition [7] -2.13% | inhibition [8] 0.16% | growth inhibition [15] 9.24% | viability increase [10] -2.25% | viability [11] 69.3% | viability [12] 73.2% | inhibition [13] 2.62% | RAM network inhibition [14] 4.4%
25.7%: viability [6, 17]
active: viability [5] 25.7%
91.5%: viability [1]

Cc1noc(/C=C/N(C)C)c1S(=O)(=O)N1CCCC(C(=O)N2CCCCC2)C1 (stereo not given)
101%: viability [6, 16]
97.3%: viability [6, 17]
inactive: Her2 level [2] 97% | viability [3] 84% | viability [4] 95.9% | viability [5] 97.3% | differential viability (reversal) ([6]; H69AR cells + 2 uM doxorubicin) -3.44% | inhibition [7] 1.07% | inhibition [8] -7.21% | growth inhibition [15] 4.08% | growth inhibition [9] 5.73% | viability [11] 87.4% | viability [12] 85.2% | inhibition [13] 1.34% | RAM network inhibition [14] 5.03%
84%: viability [1]

CC(C)CC1NC2(C(=O)N(C)c3ccccc32)C2C(=O)N(C(C)C)C(=O)C12 (stereo not given)
86.5%: viability [1]
inactive: Her2 level [2] 110% | viability [3] 86.5% | viability [4] 83.3% | viability [5] 99.1% | inhibition [7] -1.73% | inhibition [8] -0.33% | growth inhibition [15] 4.83% | growth inhibition [9] 6.6% | viability increase [10] -1.13% | viability [11] 103% | viability [12] 103% | inhibition [13] 1.11% | RAM network inhibition [14] 2.88%

COc1ccc(-n2ncc3c(N4CCN(c5cccc(C)c5C)CC4)ncnc32)cc1
active: viability [4] 11.3% | viability [5] 27.1%
27.1%: viability [6, 17]
88%: viability [1]
21.7%: viability [6, 16]
inactive: Her2 level [2] 79% | viability [3] 88% | differential viability (reversal) ([6]; H69AR cells + 2 uM doxorubicin) 5.39% | inhibition [7] -2.4% | inhibition [8] -2.17% | growth inhibition [15] -5% | growth inhibition [9] -6.91% | viability increase [10] -7.5% | inhibition [13] 1.51% | RAM network inhibition [14] 7.15%

CC(C)CCSc1nc2c(c(=O)[nH]c(=O)n2C)n1CCCc1ccccc1
inactive: Her2 level [2] 71% | viability [3] 87.5% | viability [4] 46.7% | differential viability (reversal) ([6]; H69AR cells + 2 uM doxorubicin) -8.95% | inhibition [7] -3.73% | inhibition [8] 4.17% | growth inhibition [15] -11.8% | growth inhibition [9] -9.37% | viability increase [10] -4.55% | viability [11] 68.8% | viability [12] 59.1% | inhibition [13] 3.84% | RAM network inhibition [14] 9.02%
50%: viability [6, 17]
87.5%: viability [1]
58.9%: viability [6, 16]

CC(C)c1ccc(NC(=O)CCNS(=O)(=O)c2cccc3nonc23)cc1
98.5%: viability [1]
93.9%: viability [6, 16]
95.3%: viability [6, 17]
inactive: Her2 level [2] 89% | viability [3] 98.5% | viability [4] 84.6% | viability [5] 95.3% | differential viability (reversal) ([6]; H69AR cells + 2 uM doxorubicin) 1.35% | inhibition [7] -8.9% | inhibition [8] -3.17% | growth inhibition [15] -7.97% | growth inhibition [9] -5.83% | viability increase [10] -1.42% | viability [12] 86.3% | inhibition [13] 0.265% | RAM network inhibition [14] 1.64%

O=c1[nH]c2ccc(Br)cc2c(-c2ccccc2)c1N1CCOCC1
inactive: Her2 level [2] 111% | viability [3] 91% | viability [4] 60.1% | viability [5] 75.7% | inhibition [7] 0% | inhibition [8] 2% | growth inhibition [15] -12.5% | growth inhibition [9] -15.8% | viability increase [10] -3.63% | viability [11] 92.7% | viability [12] 75.2% | inhibition [13] 1.29% | RAM network inhibition [14] 0%
91%: viability [1]
